Laboratory results reported in PubChem BioAssay (Tox21).
Inconclusive results are not listed. Entries that show only a call come without a potency. Unmarked numbers belong to inactive results. Activity calls are given as the source filed them. Calls follow the shape of the dose curve; as a rule, active = well fitted cell-killing curve with a large enough effect in the repeat runs; inconclusive = weak or mixed curves, or effect the other way; inactive = flat fitted curve, though single readings scatter.

How the values were obtained:
[1] = cAMP Responsive Elements (CRE) small molecule antagonists, cell-based qHTS assay: qHTS cell viability counter screen (AID 2060913); also: nearly all actives have a fitted effect of over 40% in size
Outline: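 Steps: cells plated and held 18 hrs at 37 C/5% CO2; compounds and NKH477 (0.25 uM final) added; 3 hrs incubation; reporter substrate read; CellTiter-Glo added to measure cytotoxicity by luminescence.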

[2] = cAMP Responsive Elements (CRE) small molecule agonists, cell-based qHTS assay: qHTS cell viability counter screen (AID 2060914);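 also: viability read after 3 h of compound exposure; nearly all actives have a fitted effect of over 50% in size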
Outline: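 CRE-bla HEK293T cells in 10% dialyzed FBS medium were exposed to compounds for 3 h at 37C after 18 h plating. CellTiter-Glo was then added in the same wells, and luminescence was read after 30 min at room temperature.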
Potency is read from the fitted curve at half-maximal effect.

Row | SMILES | Potency [1] | Potency [2] | viability change, negative = cytotoxic [1] | activity change, negative = cytotoxicity [2]
1 | Cn1c(=O)c2c(ncn2CC(=O)O)n(C)c1=O | inactive | inactive | – | –
2 | c1ccc(Cc2ccccc2)cc1 | inactive | inactive | – | –
3 | O=C(CN1CCN(Cc2ccc3c(c2)OCO3)CC1)N1c2ccccc2Sc2ccccc21 | inactive | inactive | – | –
4 | CCCCOC(=O)CCS | inactive | inactive | – | –
5 | CCCc1nc2c(C)cc(-c3nc4ccccc4n3C)cc2n1Cc1ccc(-c2ccccc2C(=O)O)cc1 | inactive | inactive | – | –
6 | Nc1cccc2c1CN(C1CCC(=O)NC1=O)C2=O (stereo not given) | inactive | inactive | – | –
7 | C[C@@H]1C[C@H]2[C@@H]3CCC4=CC(=O)C=C[C@]4(C)[C@@]3(F)[C@@H](O)C[C@]2(C)[C@@]1(O)C(=O)COP(=O)(O)O | inactive | inactive | – | –
8 | Cc1c(F)cc2c(=O)c(C(=O)O)cn3c2c1CCC3C (stereo not given) | inactive | inactive | – | –
9 | CC(=O)c1ccccn1 | inactive | inactive | – | –
10 | C=COCC1CCC(CO)CC1 (stereo not given) | inactive | inactive | – | –
11 | CC(C)c1ccc2oc3nc(N)c(C(=O)O)cc3c(=O)c2c1 | inactive | inactive | – | –
12 | O=C(O)CN(CCN(CC(=O)O)CC(=O)O)CCN(CC(=O)O)CC(=O)O | – | – | 8.32% [at 18.9 µM] | 3.54% [at 18.9 µM]
13 | O=C(Cl)c1c(Cl)c(Cl)c(C(=O)Cl)c(Cl)c1Cl | inactive | inactive | – | –
14 | O=C(Cl)c1cccc(C(=O)Cl)c1 | inactive | inactive | – | –
15 | OC1(c2ccccc2)CCNCC1 | inactive | inactive | – | –
16 | CCN(CCCCOC(=O)c1ccc(OC)c(OC)c1)C(C)Cc1ccc(OC)cc1 (stereo not given) | inactive | inactive | – | –
17 | O=C(O)COCC(=O)O | inactive | inactive | – | –
18 | CCCCCO | inactive | inactive | – | –
19 | CCCCCCCCCCl | inactive | inactive | – | –
20 | CCC[C@@H]1C[C@@H](C(=O)N[C@@H]([C@H]2O[C@H](SC)[C@H](O)[C@@H](O)[C@H]2O)[C@@H](C)O)N(C)C1 | inactive | inactive | – | –
21 | CSc1ccc2c(c1)N(CCC1CCCCN1C)c1ccccc1S2 (stereo not given) | 60.9 µM (active) | 60.9 µM (active) | – | –
22 | COC(=O)CCCCC(=O)OC | inactive | inactive | – | –
23 | NS(=O)(=O)c1cc2c(cc1Cl)NC=NS2(=O)=O | inactive | inactive | – | –

Row | SMILES | Potency [1] | Potency [2] | viability change, negative = cytotoxic [1] | activity change, negative = cytotoxicity [2]
24 | CN1CCN(C2=Nc3cc(Cl)ccc3Nc3ccccc32)CC1 | inactive | inactive | – | –
25 | CCCCCCCC/C=C\CCCCCCCCCCCC(=O)O | inactive | inactive | – | –
26 | CC(C)(C)c1n[nH]c(=O)n(N)c1=O | inactive | inactive | – | –
27 | O=C(O)CCCC[C@@H]1SC[C@@H]2NC(=O)N[C@@H]21 | inactive | inactive | – | –
28 | O=C(Oc1ccccc1)c1ccccc1C(=O)Oc1ccccc1 | inactive | inactive | – | –
29 | COC(=O)C1CCC(C(=O)OC)CC1 (stereo not given) | inactive | inactive | – | –
30 | CC(C)=CCCC(C)CC(=O)O (stereo not given) | inactive | inactive | – | –
31 | S=C(S)NCCNC(=S)S | inactive | inactive | – | –
32 | CCCCCCCCCCCCCC(=O)OCC | inactive | inactive | – | –
33 | Cc1ccccc1C(=O)N1CC/C(=N\OS(=O)(=O)O)c2ccc(Cl)cc21 | inactive | inactive | – | –
34 | Cc1ccc(C(=O)Nc2ccc(S(=O)(=O)O)c3cc(S(=O)(=O)O)cc(S(=O)(=O)O)c23)cc1NC(=O)c1cccc(NC(=O)Nc2cccc(C(=O)Nc3cc(C(=O)Nc4ccc(S(=O)(=O)O)c5cc(S(=O)(=O)O)cc(S(=O)(=O)O)c45)ccc3C)c2)c1 | inactive | inactive | – | –
35 | Cc1ccc(-c2ccccc2C#N)cc1 | inactive | inactive | – | –
36 | NC1CCCCC1N (stereo not given) | inactive | inactive | – | –
37 | CC1(C)CC(N)CC(C)(C)N1 | inactive | inactive | – | –
38 | Nc1ccc(NC(=O)c2ccc(N)cc2)cc1 | inactive | inactive | – | –
39 | O=P(O)(O)OP(=O)(O)O | inactive | inactive | – | –
40 | CCCCC(CC)COCCCN (stereo not given) | inactive | inactive | – | –
41 | COC(=O)c1ccccc1OC | inactive | inactive | – | –
42 | OC1OCCOC1O (stereo not given) | inactive | inactive | – | –
43 | NC(=O)c1cn(Cc2c(F)cccc2F)nn1 | inactive | inactive | – | –
44 | CN(C)CCCCl | inactive | inactive | – | –
45 | CN(C)CCOC1=Cc2ccccc2Sc2ccc(Cl)cc21 | inactive | inactive | – | –
46 | CCCc1ncc(C(=O)O)s1 | inactive | inactive | – | –

Row | SMILES | Potency [1] | Potency [2] | viability change, negative = cytotoxic [1] | activity change, negative = cytotoxicity [2]
47 | CO[Si](CCCOCC1CO1)(OC)OC (stereo not given) | inactive | inactive | – | –
48 | CCN(CC)CCNc1ccc(CNC=O)c2sc3ccc(OC)cc3c(=O)c12 | inactive | inactive | – | –
49 | Nc1ccc(N)c(Cl)c1 | inactive | inactive | – | –
50 | CC(CO)c1ccccc1 (stereo not given) | inactive | inactive | – | –
51 | Cc1cc(C(C)(C)C)c(O)c(C(C)(C)C)c1 | inactive | inactive | – | –
52 | CN(C)CCOC(c1ccccc1)c1ccc(Br)cc1 (stereo not given) | inactive | inactive | – | –
53 | CC(C)c1cc2c(cc1S(=O)(=O)O)[C@@]1(C)CCC[C@@](C)(C(=O)O)[C@@H]1CC2 | inactive | inactive | – | –
54 | NC(CCC(=O)O)C(=O)O (stereo not given) | inactive | inactive | – | –
55 | Nc1cccc(N)c1 | inactive | inactive | – | –
56 | O=C(O)c1cn(C2CC2)c2cc(N3CCNCC3)c(F)cc2c1=O | inactive | inactive | – | –
57 | C[Si](C)(CCCN)O[Si](C)(C)CCCN | inactive | inactive | – | –
58 | CCCCCCCCCCCl | inactive | inactive | – | –
59 | C=CCc1ccccc1OCC(O)CNC(C)C (stereo not given) | inactive | inactive | – | –
60 | CCC(C)OC(=O)N1CCCCC1CCO (stereo not given) | inactive | inactive | – | –
61 | Clc1nc2ccccc2nc1Cl | inactive | inactive | – | –
62 | CCCCc1ncc(/C=C(\Cc2cccs2)C(=O)O)n1Cc1ccc(C(=O)O)cc1 | inactive | inactive | – | –
63 | CC(=O)/C=C/c1ccco1 | inactive | inactive | – | –
64 | CCC(=O)O[C@@H]1C[C@H]2CC[C@]1(C)C2(C)C | inactive | inactive | – | –
65 | C/C(=C(/OCCOc1ccc(Cl)cc1)c1ccc(Cl)cc1Cl)n1ccnc1 | inactive | inactive | – | –
66 | Cc1cc(C)cc(OCC2CNC(=O)O2)c1 (stereo not given) | inactive | inactive | – | –
67 | CC(=O)O[C@]1(C(C)=O)CC[C@H]2[C@@H]3C=C(C)C4=CC(=O)CC[C@]4(C)[C@H]3CC[C@@]21C | inactive | inactive | – | –
68 | CCCC(=O)OC(=O)CCC | inactive | inactive | – | –
69 | CNC(=O)[C@H]1O[C@@H](n2cnc3c(NCc4cc(Cl)ccc4OCc4cc(C)no4)ncnc32)[C@H](O)[C@@H]1N | inactive | inactive | – | –

Row | SMILES | Potency [1] | Potency [2] | viability change, negative = cytotoxic [1] | activity change, negative = cytotoxicity [2]
70 | O=C(O)CC(C(=O)O)S(=O)(=O)O (stereo not given) | inactive | inactive | – | –
71 | CCCCC1=NC2(CCCC2)C(=O)N1Cc1ccc(-c2ccccc2-c2nn[nH]n2)cc1 | inactive | inactive | – | –
72 | CC(=O)c1ccccc1O | inactive | inactive | – | –
73 | O=C(c1ccccc1)C(O)c1ccccc1 (stereo not given) | inactive | inactive | – | –
74 | Cc1ccccc1N=O | inactive | inactive | – | –
75 | O=C(NCC(O)CO)c1c(I)c(C(=O)NCC(O)CO)c(I)c(N(CCO)C(=O)CO)c1I (stereo not given) | inactive | inactive | – | –
76 | CCC1CO1 (stereo not given) | inactive | inactive | – | –
77 | O=C(CCOCCOCCOCCOCCC(=O)Nc1c(I)cc(I)c(C(=O)O)c1I)Nc1c(I)cc(I)c(C(=O)O)c1I | inactive | inactive | – | –
78 | Cc1cccc(C)c1NC(=O)c1ccc(N)cc1 | inactive | inactive | – | –
79 | CCc1ccc(CC)cc1 | inactive | inactive | – | –
80 | O=Cc1cccc(Br)c1 | inactive | inactive | – | –
81 | CNCCCN1c2ccccc2CCc2ccccc21 | inactive | inactive | – | –
82 | O=C(c1ccc(F)cc1)C1CCN(CCn2c(=O)[nH]c3ccccc3c2=O)CC1 | inactive | inactive | – | –
83 | COc1ccc([C@@H]2Sc3ccccc3NC(=O)[C@@H]2O)cc1 | inactive | inactive | – | –
84 | O=C(O)c1ccc2cc(C(=O)O)ccc2c1 | inactive | inactive | – | –
85 | C=CCCCCCCCCO | inactive | inactive | – | –
86 | CC(CN(CCN(CC(C)OCCO)CC(C)OCCO)CC(C)OCCO)OCCO (stereo not given) | inactive | inactive | – | –
87 | C=CCOC(=O)CCCCCCCC | inactive | inactive | – | –
88 | CCOC(=O)c1ccccc1 | inactive | inactive | – | –
89 | CCN(CC)CC(=O)Nc1c(C)cccc1C(=O)OC | inactive | inactive | – | –
90 | CCCN1C=CN(C)C1 | inactive | inactive | – | –
91 | CCOC(=O)c1ccc(O)cc1 | inactive | inactive | – | –
92 | CC(C)(C)c1cc(CCC(=O)NN)cc(C(C)(C)C)c1O | inactive | inactive | – | –

Row | SMILES | Potency [1] | Potency [2] | viability change, negative = cytotoxic [1] | activity change, negative = cytotoxicity [2]
93 | CC1=CC=C(C(C)C)CC1 | inactive | inactive | – | –
94 | CCOc1ccc(Cc2nccc3cc(OCC)c(OCC)cc23)cc1OCC | inactive | inactive | – | –
95 | CC1(C)C(=O)NC(=O)N1CO | inactive | inactive | – | –
96 | CCOc1ccc(N=Nc2ccc(/C=C/c3ccc(N=Nc4ccc(OCC)cc4)cc3S(=O)(=O)O)c(S(=O)(=O)O)c2)cc1 | inactive | inactive | – | –
97 | O=c1cccccc1O | inactive | inactive | – | –
98 | CCCCCCN | inactive | inactive | – | –
99 | CCOC(=O)[C@H](CCc1ccccc1)N[C@@H](C)C(=O)N(CC(=O)O)C1Cc2ccccc2C1 | inactive | inactive | – | –
100 | CC(C)COC(=O)/C=C/c1ccccc1 | inactive | inactive | – | –
101 | Cc1ccc(O)c(O)c1 | inactive | inactive | – | –
102 | CCCCOCCOCCOCCOCCO | inactive | inactive | – | –
103 | CCCCC(CC)COC(=O)CC#N (stereo not given) | inactive | inactive | – | –
104 | Cc1ccc(N/N=c2\c(=O)cc/c(=N\Nc3ccc(S(=O)(=O)O)cc3)c2=O)c(C)c1 | inactive | inactive | – | –
105 | Oc1ccc(O)c2c(O)cccc12 | inactive | inactive | – | –
106 | Cc1cnccn1 | inactive | inactive | – | –
107 | CCCOc1ccc2c(c1)CC[C@@H]1[C@@H]2CC[C@]2(C)C(OC)CC[C@@H]12 (stereo not given in full) | inactive | inactive | – | –
108 | CC(=O)CC(=O)Nc1ccc(S(=O)(=O)O)cc1 | inactive | inactive | – | –
109 | C=C(C)CNCC | inactive | inactive | – | –
110 | CCCC(=O)OCOC(=O)C1=C(C)NC(C)=C(C(=O)OC)C1c1cccc(Cl)c1Cl (stereo not given) | inactive | inactive | – | –
111 | NNc1nc(-c2ccccc2)cs1 | inactive | inactive | – | –
112 | CCCCCCOc1ccc(O)cc1 | inactive | inactive | – | –
113 | CCN(CC)CC(=O)Nc1c(C)cccc1C | inactive | inactive | – | –
114 | O=S1(=O)N=C(O)c2ccccc21 | inactive | inactive | – | –
115 | CC(=O)SC[C@@H](C)C(=O)N1CCC[C@H]1C(=O)N[C@@H](Cc1ccccc1)C(=O)O | inactive | inactive | – | –
